Measurements taken from PubChem BioAssay (NCATS).
Inconclusive results are not listed. Where a call stands in place of a potency, no number is given. Unmarked numbers belong to inactive results. Calls of active or inactive are those of the source. Calls follow the shape of the dose curve; as a rule, active = well fitted curve in the direction sought with a large enough effect; inconclusive = small, poorly fitted or top-dose-only effect, or another doubt; inactive = no such curve, though single readings can be large; an effect the other way counts as inactive or inconclusive.

Tests used:
CRL-7250 = normal cell line; experiment: Cytotoxic Profiling of Annotated Libraries Using Quantitative High-Throughput Screening (AID 1296008); details: Five cell lines viability, CellTiter-Glo ATP luminescence, 48-72 h; max response: active compounds read low; also: nearly all actives have a fitted effect of over 60% in size
Summary of the method: (§1)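 Cells exposed to compounds for 48 or 72 hr at 37 degrees Celsius. Viability read as ATP-coupled luminescence with CellTiter-Glo after 10 min at room temperature.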

HaCat = experiment: as above; details: Five cell lines viability, CellTiter-Glo ATP luminescence, 48-72 h; max response: active compounds read low
Summary of the method: as §1

KB-3-1 = experiment: as above; details: Five cell lines viability, CellTiter-Glo ATP luminescence, 48-72 h; max response: active compounds read low
Summary of the method: as §1

NIH3T3 = experiment: as above; details: Five cell lines viability, CellTiter-Glo ATP luminescence, 48-72 h; max response: active compounds read low
Summary of the method: as §1

C33A = experiment: Primary qHTS to identify gynecologic anti-cancer compounds using libraries of approved drugs and bioactive compounds (AID 1345084); details: Gynecologic cancer cell panel viability, ATPlite luminescence, 48 h; series mostly up to 57.5 µM; also: nearly all actives have a fitted effect of over 55% in size
Summary of the method: (§2)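 Cytotoxicity screen measuring ATP content by luciferase luminescence. Each compound is applied at five concentrations for 48 h at 37 C with 5% CO2.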

CAOV3 = experiment: as above; details: Gynecologic cancer cell panel viability, ATPlite luminescence, 48 h; series mostly up to 57.5 µM
Summary of the method: as §2

CASKI = experiment: as above; details: Gynecologic cancer cell panel viability, ATPlite luminescence, 48 h; series mostly up to 57.5 µM
Summary of the method: as §2

Es-2 = experiment: as above; details: Gynecologic cancer cell panel viability, ATPlite luminescence, 48 h; series mostly up to 57.5 µM
Summary of the method: as §2

HeLa = experiment: as above; details: Gynecologic cancer cell panel viability, ATPlite luminescence, 48 h; series mostly up to 57.5 µM
Summary of the method: as §2

Hek293T = experiment: as above; details: Gynecologic cancer cell panel viability, ATPlite luminescence, 48 h, control line for the selectivity index; series mostly up to 57.5 µM
Summary of the method: as §2

JEG-3 = experiment: as above; details: Gynecologic cancer cell panel viability, ATPlite luminescence, 48 h; series mostly up to 57.5 µM
Summary of the method: as §2

OV90 = experiment: as above; details: Gynecologic cancer cell panel viability, ATPlite luminescence, 48 h; series mostly up to 57.5 µM
Summary of the method: as §2
Potency is read from the fitted curve at half-maximal effect.

CC(C)CCNc1ncccc1C(=O)N1CCN(Cc2ccccc2)CC1
max response (CRL-7250): -4.32% | max response (HaCat): 1.63% | max response (KB-3-1): 4.22% | max response (NIH3T3): 2.66% | Potency (C33A): inactive | Potency (CAOV3): inactive | Potency (CASKI): inactive | Potency (Es-2): inactive | Potency (HeLa): inactive | Potency (Hek293T): inactive | Potency (JEG-3): inactive | Potency (OV90): inactive

COc1ccc(C(=O)Nc2c(Cl)cncc2Cl)cc1OC1CCCC1
max response (CRL-7250): -3.72% | max response (HaCat): -24.5% | max response (KB-3-1): -14.8% | max response (NIH3T3): -4.74% | Potency (C33A): inactive | Potency (CASKI): inactive | Potency (Es-2): inactive | Potency (HeLa): inactive | Potency (Hek293T): inactive | Potency (JEG-3): inactive | Potency (OV90): inactive

N#Cc1ccc(COC[C@H]2O[C@@H](n3c(NCc4ccc(Cl)c(Cl)c4)nc4c(N)ncnc43)[C@H](O)[C@@H]2O)cc1
outcome (CRL-7250): inactive | max response (HaCat): -23% | max response (KB-3-1): 2.86% | max response (NIH3T3): -0.0303% | Potency (C33A): inactive | Potency (CAOV3): inactive | Potency (CASKI): inactive | Potency (Es-2): inactive | Potency (HeLa): inactive | Potency (Hek293T): inactive | Potency (JEG-3): inactive | Potency (OV90): inactive

CC/C(C)=C/C(=O)OC1C(OC2(C)CCC3C(C4C(C)CCC42)C3(C)C)OC(C)C(O)C1O (stereo not drawn)
max response (CRL-7250): -1.32% | max response (HaCat): -0.133% | outcome (KB-3-1): inactive | max response (NIH3T3): -0.0823% | Potency (C33A): inactive | Potency (CASKI): inactive | Potency (Es-2): inactive | Potency (HeLa): inactive | Potency (Hek293T): inactive | Potency (JEG-3): inactive | Potency (OV90): inactive

CC1(C)CCC2(C(=O)OC3OC(COC4OC(CO)C(O)C(O)C4O)C(O)C(O)C3O)CCC3(C)C(=CCC4C5(C)CCC(OC6OCC(O)C(O)C6O)C(C)(C)C5CCC43C)C2C1O (stereo not drawn)
max response (CRL-7250): -0.133% | max response (HaCat): -3.21% | outcome (KB-3-1): inactive | max response (NIH3T3): -18.4% | activity change, negative = cytotoxicity (C33A): -1.3% [at 11.6 µM] | activity change, negative = cytotoxicity (CAOV3): 1.87% [at 11.6 µM] | activity change, negative = cytotoxicity (CASKI): -6.34% [at 11.6 µM] | activity change, negative = cytotoxicity (Es-2): 5.34% [at 11.6 µM] | activity change, negative = cytotoxicity (HeLa): 20.6% [at 11.6 µM] | activity change, negative = cytotoxicity (Hek293T): -15.1% [at 11.6 µM] | activity change, negative = cytotoxicity (JEG-3): -7.3% [at 11.6 µM] | activity change, negative = cytotoxicity (OV90): -2.98% [at 11.6 µM]

C[C@@H]1C[C@H](C)CN(CCC(=O)Nc2ccc(Br)cc2)C1
max response (CRL-7250): -5.34% | max response (HaCat): -4.42% | max response (KB-3-1): -13.7% | max response (NIH3T3): -17.9% | Potency (C33A): inactive | Potency (CASKI): inactive | Potency (Es-2): inactive | Potency (HeLa): inactive | Potency (Hek293T): inactive | Potency (JEG-3): inactive | Potency (OV90): inactive

CN(C)C(=O)Nc1cccc(-c2ccc(N(C)C)cc2)c1
max response (CRL-7250): -5.4% | max response (HaCat): -0.332% | max response (KB-3-1): -4.8% | max response (NIH3T3): 3% | Potency (C33A): inactive | Potency (CAOV3): inactive | Potency (CASKI): inactive | Potency (Es-2): inactive | Potency (HeLa): inactive | Potency (JEG-3): inactive | Potency (OV90): inactive

O=C(NCCO)c1cccc(-c2cc(Nc3ccc(OC(F)(F)F)cc3)ncn2)c1
max response (CRL-7250): 0.504% | max response (HaCat): -14.2% | max response (KB-3-1): -22.2% | max response (NIH3T3): -22.6% | Potency (C33A): inactive | Potency (CAOV3): inactive | Potency (CASKI): inactive | Potency (Es-2): inactive | Potency (HeLa): inactive | Potency (JEG-3): inactive | Potency (OV90): inactive

C/C(=C\Cc1c(O)c(Cl)c(C)c(C=O)c1O)CC/C=C(\C)[C@H]1CC(=O)C(C)(C)O1
max response (CRL-7250): -27.3% | max response (HaCat): -8.07% | max response (KB-3-1): -27.9% | max response (NIH3T3): -17.5% | Potency (C33A): inactive | Potency (CAOV3): inactive | Potency (CASKI): inactive | Potency (Hek293T): inactive | Potency (OV90): inactive

O=C(NCCCNC(=O)c1ccc[nH]c1=O)c1cc(-c2ccccc2)on1
max response (CRL-7250): -21.2% | max response (HaCat): -1.65% | max response (KB-3-1): -25.1% | max response (NIH3T3): 2.72% | Potency (C33A): inactive | Potency (CASKI): inactive

Clc1ncoc1-c1c[nH]c2ccccc12
outcome (CRL-7250): inactive | max response (HaCat): -17.9% | max response (KB-3-1): 7.62% | max response (NIH3T3): -6.46% | Potency (C33A): inactive | Potency (CAOV3): inactive | Potency (CASKI): inactive | Potency (Es-2): inactive | Potency (Hek293T): inactive | Potency (JEG-3): inactive | Potency (OV90): inactive

CC(=O)NCc1cccc(OC[C@@H](O)CNCCc2ccc(NS(=O)(=O)c3ccccc3)cc2)c1
max response (CRL-7250): -6.68% | max response (HaCat): -3.13% | max response (KB-3-1): -5.62% | outcome (NIH3T3): inactive | Potency (C33A): inactive | Potency (CASKI): inactive | Potency (Es-2): inactive | Potency (HeLa): inactive | Potency (Hek293T): inactive | Potency (JEG-3): inactive

CC(C)C[C@H](CO)Nc1nc(S[C@@H](C)c2ccccc2)nc2nc(N)sc12
max response (CRL-7250): 1.1% | max response (HaCat): -4.79% | outcome (KB-3-1): inactive | max response (NIH3T3): 2.79% | Potency (C33A): inactive | Potency (CAOV3): inactive | Potency (CASKI): inactive | Potency (Es-2): inactive | Potency (HeLa): inactive | Potency (Hek293T): inactive | Potency (OV90): inactive

C=C1C(=O)O[C@@H]2/C=C(/C)[C@@H](OC(C)=O)C/C=C(\C)C[C@@H](OC(=O)/C(=C/CO)CO)[C@@H]12
max response (CRL-7250): 3.05% | max response (HaCat): -3.88% | outcome (KB-3-1): inactive | max response (NIH3T3): 0.581% | Potency (C33A): inactive | Potency (CAOV3): inactive | Potency (CASKI): inactive | Potency (HeLa): inactive | Potency (JEG-3): inactive | Potency (OV90): inactive

CC(O)(C(=O)C1CC1(CO)COC1OC(CO)C(O)C(O)C1O)C1C(O)CC2C3CC=C4CC(O)CC(O)C4(C)C3C(O)CC21C (stereo not drawn)
Potency (CRL-7250): 432 nM (active) | Potency (HaCat): 1720 nM (active) | Potency (KB-3-1): 769 nM (active) | max response (NIH3T3): 0.504% | Potency (C33A): 562 nM (active) | Potency (CAOV3): 1780 nM (active) | Potency (Es-2): 891 nM (active) | Potency (HeLa): 1410 nM (active) | Potency (Hek293T): 1410 nM (active) | Potency (OV90): 4470 nM (active)
